# Compound activity (PubChem BioAssay)
# Hits are enriched below; roughly 0.99% of the tested compounds scored in any of these assays.
# TRPV1 agonist: activates the human vanilloid receptor TRPV1 | hit rate 0.19% among 320,000 | Q8NER1 | AID 540275 | TRPV1-expressing cells, Fluo-8 calcium influx, agonist mode | activation, % at 8.33 µM; in the data active = activation above about 80%; inconclusive = between about 30% and that limit; note: 0% is about no effect
# Target sequence (Q8NER1 whole entry, looked up): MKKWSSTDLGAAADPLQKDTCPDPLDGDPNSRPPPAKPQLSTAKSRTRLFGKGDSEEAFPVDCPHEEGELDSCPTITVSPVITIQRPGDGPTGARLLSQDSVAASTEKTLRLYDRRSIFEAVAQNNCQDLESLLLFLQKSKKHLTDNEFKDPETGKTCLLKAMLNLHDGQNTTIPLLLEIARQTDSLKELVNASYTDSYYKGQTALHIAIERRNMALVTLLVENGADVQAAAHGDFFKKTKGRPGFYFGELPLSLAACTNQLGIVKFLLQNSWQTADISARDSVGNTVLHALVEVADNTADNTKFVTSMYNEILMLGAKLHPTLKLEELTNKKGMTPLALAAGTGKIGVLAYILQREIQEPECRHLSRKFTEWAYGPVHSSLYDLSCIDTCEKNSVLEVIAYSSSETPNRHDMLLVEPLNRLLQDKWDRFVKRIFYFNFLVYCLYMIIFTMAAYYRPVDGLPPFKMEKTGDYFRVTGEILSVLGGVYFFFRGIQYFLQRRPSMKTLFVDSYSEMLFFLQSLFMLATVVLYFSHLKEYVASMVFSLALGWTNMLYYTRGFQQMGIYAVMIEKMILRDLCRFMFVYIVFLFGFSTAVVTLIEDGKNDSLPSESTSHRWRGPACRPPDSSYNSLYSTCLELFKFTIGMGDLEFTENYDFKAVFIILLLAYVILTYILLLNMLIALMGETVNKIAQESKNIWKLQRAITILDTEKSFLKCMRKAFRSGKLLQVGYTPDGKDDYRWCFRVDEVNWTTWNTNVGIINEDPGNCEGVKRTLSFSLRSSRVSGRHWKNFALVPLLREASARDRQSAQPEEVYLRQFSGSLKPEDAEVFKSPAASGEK
#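 Cells expressing TRPV1 were dye-loaded with Fluo-8 and read kinetically: 10 s baseline, 3 min after compound (agonist portion), then 2 min after EC20 capsaicin (allosteric enhancer portion). Calcium-bound dye fluorescence at 480/520 nm.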
# TRPV1 PAM: enhances activation of the human vanilloid receptor TRPV1; TRPV1-expressing cells, Fluo-8 calcium influx, capsaicin EC20 potentiation; potentiation, % at 8.33 µM; Q8NER1; hit rate 0.02% among 320,000; in the data active = potentiation above about 80%; inconclusive = between about 30% and that limit; note: 0% is about no effect
#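 TRPV1-expressing cells were cultured overnight at 35.5C and loaded with Fluo-8 calcium dye for 40 to 90 min at room temperature. After a 10 s baseline, compound was added and calcium influx was read kinetically for 3 min (ex 480/em 520 nm).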
# TRPML1 blocker: blocks the human TRPML1 channel | activity change, negative = inhibition, % (test concentration not listed) | Q9GZU1 | hit rate 0.02% among 390,000 | TRPML1-inducible cells, Ca2+ dye fluorescence, FDSS; hits give low values; inhibition of EC80 agonist-evoked calcium signal; in the data active = activity change below about -50%; inconclusive = between about -30% and that limit;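 note: stimulus is agonist 54-4 at its EC80 concentration; % is set by controls: 0 for no effect and ±100 for the full control effect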
#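 TRPML1-DL cells, Tet-induced overnight (~16 h, 37 °C) at 1,500 cells/well, were loaded with Ca8 no-wash dye plus quencher for 45-90 min at room temperature. Compounds were pinned during FDSS kinetic reading; agonist 54-4 at EC80 (4 uM final) then added.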
# TRHR agonist-1: TRH receptor (human) agonism. activation, % at 2 µM. P34981. hit rate 0.18% among 360,000. AID 493084. TRHR cells, calcium flux fluo-8, FDSS agonist mode; in the data active = activation above about 30%; note: 0% is about no effect
#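 TRHR-expressing cells loaded with fluo-8 calcium dye; 23 nL library compound pin-transferred, kinetic FDSS fluorescence (Ex 480/Em 530) recorded about 180 s for agonist-induced calcium release, before a 10 nM TRH EC20 addition for potentiator mode.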
# TRPML1 ag: agonists of human TRPML1 channel | TRPML1-expressing cells, Ca2+ dye fluorescence, FDSS | Q9GZU1 | activation, % (no concentration beside the values) | hit rate 0.12% among 410,000 | AID 624414; in the data active = activation above about 50%; inconclusive = mostly about 30% to 49%; note: 0% is about no effect
#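 Kinetic FDSS Ca2+ read in Tet-induced TRPML1-DL cells (ABD Ca8 dye plus quencher, 45-90 min RT loading): baseline, then compound, then 110 s agonist window; EC80 agonist 54-4 at 4uM final added afterwards for a 110 s antagonist window.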
# TRHR enhancer-1: TRH receptor (human) allosteric enhancement; P34981; TRHR cells, fluo-8 calcium fluorescence, EC20 TRH enhancement; hit rate 0.66% among 360,000; enhancement, % at 2 µM; in the data active = enhancement above about 30%; note: 0% is about no effect
#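 TRHR-expressing cells loaded with fluo-8 calcium dye were read kinetically (ex 480/em 530) during compound addition, then stimulated with an EC20 of TRH (10 nM final). Enhancement of the Gq-mediated intracellular calcium response was scored.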
# TRHR enhancer-2: human TRH receptor allosteric enhancement confirmation; 970 tested, under 10 active; TRH receptor cell assay, enhancer confirmation qHTS; activity change, negative = inhibition, % at 46.1 µM; shares compounds with TRHR enhancer-1;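 note: compound effect scored on response to added TRH at EC20 of 10 nM; 0% is about no effect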
# TRHR agonist-2: human TRH receptor agonism confirmation. AID 493078. Potency, µM (doses to about 46.1 µM), inactives show at the top dose activation, most hits filed as activators. TRHR-expressing cells, agonist activation read-out. shares compounds with TRHR enhancer-1. hit rate 8% among 970; note: potency is the fitted concentration of half-maximal effect; 0% is about no effect; nearly all actives have a fitted effect of over 75% in size
# Active calls of the source: *; i = inactive; ? = inconclusive; nt = no result shown. Unless noted, calls come from the whole dose curve; as a rule, active = well fitted curve in the direction sought with a large enough effect; inconclusive = small, poorly fitted or top-dose-only effect, or another doubt; inactive = no such curve, though single readings can be large; an effect the other way counts as inactive or inconclusive.
SMILES,TRPV1 agonist,TRPV1 PAM,TRPML1 blocker,TRHR agonist-1,TRPML1 ag,TRHR enhancer-1,TRHR enhancer-2,TRHR agonist-2
CN(C)C(=O)/C(=C/c1cn(-c2ccccc2)nc1-c1cccc([N+](=O)[O-])c1)NC(=O)c1ccccc1,-5.1,13.4,-4.5,-0.5,-0.9,42.9*,4.1,-0.7%
O=C(NC(=S)Nc1ccccc1Br)C1CCC1,22.6,5.5,-0.7,0.0,-0.2,62.5*,-7.5,3.0%
CC1(C)S[C@@H]2C(C(=O)O)NC(=O)N2C1C(=O)O (some centres not stated),nt,nt,nt,nt,0.1,nt,nt,nt
CCOCCCNC(=O)c1cc(Sc2ccc(F)cc2)nc2ccccc12,?,-22.3,0.9,0.2,0.3,48.8*,-6.9,2.7%
O=C(COC(=O)c1ccc(Cl)cc1[N+](=O)[O-])NC(=O)c1ccccc1,15.1,-16.8,4.5,0.6,-0.5,-2.6,nt,nt
N#Cc1nc(NCC(F)F)c2ncn(-c3cc(F)cc(F)c3)c2n1,nt,nt,nt,1.5,nt,1.7,nt,nt
N#Cc1nc(Nc2cc(F)cc(F)c2)c2ncn(C3CCCC3)c2n1,nt,nt,nt,0.9,nt,1.7,nt,nt
O=C(c1cc(-c2ccc(Br)cc2)on1)N1CCCCCC1,?,0.1,-5.8,-0.6,-0.1,-3.9,nt,nt
CS(=O)(=O)N1CCN(c2ccc(NC(=S)NC(=O)c3cccs3)cc2)CC1,1.2,?,22.5,-0.7,0.5,44.1*,-5.3,-0.5%
O=C(O)c1cccc(-c2ccc(/C=c3/sc4nc5ccccc5n4c3=O)o2)c1,nt,nt,-3.3,29.9,23.0,-4.7,-6.6,?
C[N+]1(CCCCCCC(=O)/C=N/O)CCCCCC1,2.2,-2.2,-7.6,1.6,-0.7,42.8*,-0.6,-0.8%
CCOc1ccccc1-c1c2cc(O)c(=O)cc-2oc2cc(O)c(O)cc12,?,-40.6,-7.5,30.7*,110.0*,0.9,-14.9,0.731µM*
CCC(=O)N1c2ccccc2CC1C(=O)NCCN1CCN(c2cccc(C(F)(F)F)c2)CC1 (configuration not stated),nt,nt,-7.7,-0.1,0.7,-0.4,nt,nt
CC1CCCCN1CCCNC(=O)Cn1ncc2c3ccccc3n(Cc3ccccc3F)c2c1=O (configuration not stated),nt,nt,-3.5,-0.3,-0.4,1.1,nt,nt
COc1ccc(OC)c(C(c2c(C)[nH][nH]c2=O)c2c(C)[nH][nH]c2=O)c1,0.4,6.4,25.1,0.8,0.1,49.7*,-1.2,1.3%
Cc1cccn2c(=O)c3cc(C#N)c(=N)n(CCCN4CCOCC4)c3nc12,nt,nt,-16.2,nt,0.6,nt,nt,nt
COc1cc(OC)cc(C(=O)Nc2ccc(S(=O)(=O)N3CCCCC3c3cccnc3)cc2)c1 (configuration not stated),nt,nt,-3.0,-0.2,0.9,2.2,nt,nt
CN(C)c1ccc(/C=C2\C(=O)/C(=C\c3ccc(N(C)C)cc3)c3ccccc32)cc1,nt,nt,nt,nt,0.6,nt,nt,nt
COc1ccc(C(=O)Nc2ccccc2C(=O)NC(C(=O)NCc2ccco2)C(C)C)cc1 (configuration not stated),-2.0,7.1,-5.0,-0.2,0.3,48.2*,-0.5,-0.5%
CCOc1ccc(NC(=O)CSc2nc3c(oc4ccccc43)c(=O)n2-c2cc(C)cc(C)c2)cc1,nt,nt,13.2,0.3,0.0,-3.5,nt,nt
COc1ccccc1N(CC(=O)NCc1cccnc1)S(C)(=O)=O,-4.4,4.5,-7.1,0.2,0.8,48.0*,8.4,0.9%
Cc1cccc(NC(=O)N2CCC(n3nnc4cc(C)ccc43)CC2)c1,?,-11.4,-3.0,-0.7,1.3,-18.1,nt,nt
CCC(C)S(=O)(=O)c1oc(-c2cccs2)nc1S(=O)(=O)c1ccccc1 (configuration not stated),nt,nt,24.2,1.7,-0.7,4.3,nt,nt
